The values below come from PubChem BioAssay AID485317 (Broad Institute, 2010).

The whole screen tested about 290,000 compounds, of which about 11,000 (3.8%) were called active. Only a selection was taken, and actives are over-represented in it overall. A number with no mark means an inactive call.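 Rule for the calls: active = mean replicate inhibition above about 79%, with every replicate also reaching it (limit read from the data); inconclusive = only one of the two criteria met; inactive = mean below limit and not every replicate reaching it.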

In this assay the target is FAD-linked sulfhydryl oxidase ALR (Homo sapiens) (UniProt P55789). The assay is described as follows: ALR-catalysed DTT oxidation blockers – biochemical, H2O2 detection, HRP-luminol luminescence, single point, primary screen (AID 485317). The conditions noted are these: purified ALR, stronger effect = higher value, concentration not given here.
Chain of FAD-linked sulfhydryl oxidase ALR (Homo sapiens) (P55789 whole entry, looked up): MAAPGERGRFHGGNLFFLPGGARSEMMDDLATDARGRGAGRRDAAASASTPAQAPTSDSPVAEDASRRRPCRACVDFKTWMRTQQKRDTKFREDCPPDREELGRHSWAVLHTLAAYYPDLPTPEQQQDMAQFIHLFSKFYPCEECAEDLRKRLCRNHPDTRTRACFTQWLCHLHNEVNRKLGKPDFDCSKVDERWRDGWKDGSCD
On to `Cc1ccc2nc(N3C(=O)C(O)=C(C(=O)c4ccco4)C3c3cccc(O)c3)sc2c1` (centres undefined), for which the inhibition was 71.5%.
As to `COC(=O)c1ccc(NC(=O)CSc2nnc(CNc3ccc(OC)cc3)n2C)cc1`, the inhibition was -7.45%.
The result for `O=c1oc2ccccc2cc1-c1csc(Nc2ccc(O)cc2)n1` reads 32.6%.
On to `COc1cc(NC(=O)c2[nH]cnc2C(N)=O)cc(C(=O)Nc2cccc(C(F)(F)F)c2)c1`, for which the inhibition is -4.54%.
With `O=C(CNC(=O)c1ccco1)NNC(=O)c1ccc(Br)cc1`, the inhibition is -12.3%.
Regarding `O=C(CSc1nc(C2CC2)nc2ccccc12)Nc1ccc2c(c1)OCCO2`, the inhibition is 40.9%.
The result for `CCc1sc(C(=O)N2CCN(CC(=O)Nc3cccc(F)c3)CC2)cc1C` reads -6.06%; that for `Cc1ccc(NCc2n[nH]c(=S)n2-c2ccccc2)cc1Cl`, 88.3% (active).
In the case of `N#C/C(=C\c1ccc(N2CCOCC2)o1)C(=O)N1CCOCC1`, the inhibition is 83.6% (active).
Turning to `CCc1ccc(NC(=O)CSc2nnc(-c3cnccn3)n2Cc2ccco2)cc1`, the inhibition was 29.4%.
As for `CCCc1cc(-c2n[nH]c(=S)n2Cc2ccccc2)cs1`, the inhibition was 49.7%.
To `Cc1nc2ccc(NC(=O)c3cccc(S(=O)(=O)N4CCOCC4)c3)cc2s1` belongs -4.99%.
To `N#Cc1cccc(OC(=O)c2ccc3c(=O)n4c(nc3c2)CCC4)c1` belongs 43.5%; to `Cc1ccc(O)c(CNc2nc3ccccc3n2C)c1`, 90.7% (active).
`O=C(COc1ccccc1F)Nc1nc(-c2ccccn2)cs1`: the inhibition is -5.87%.
With `O=C(NCCCN1CCOCC1)c1ccccc1NS(=O)(=O)c1ccc(F)cc1`, the inhibition was -11.8%.
The result for `O=C(CSCc1ccccc1Cl)NNC(=O)c1ccccc1` reads 99.6% (active).
To `CC1CCN(c2c(NCc3ccc(C(=O)NCc4ccccc4)cc3)c(=O)c2=O)CC1` belongs 6.63%; to `CCC(c1nnc(SCC(=O)NNC(=O)c2ccccc2)n1Cc1ccccc1)N(C)C` (centres undefined), -1.21%.
`CN(C)c1ccc(CNC(=O)CN2C(=O)COc3ccc(S(=O)(=O)N4CCCC4)cc32)cc1`: the inhibition is 98.6% (active).
The result for `O=C(CSc1nnc(-c2ccncc2)o1)Nc1cccc(Cl)c1` reads 6.76%; that for `O=C(c1cccs1)N1CCC(c2nc3ccccc3s2)CC1`, 98.7% (active); that for `O=C(Nc1cccc(S(=O)(=O)N2CCCCC2)c1)c1cncc(Br)c1`, -4.78%.
`COc1cc(N)c(Cl)cc1C(=O)OCC(=O)c1ccc2c(c1)NC(=O)CO2`: the inhibition was 1.9%.
To `Cc1n[nH]c(=O)c2c(NC(=O)CSc3ccccc3F)oc(C)c12` belongs 1.87%; to `C=CCn1c(-c2sc(-c3ccccc3)nc2C)n[nH]c1=S`, 8.68%; to `COc1cc(/C=C/C(=O)OCC(=O)NC2CC2)cc(OC)c1OC`, -0.461%.
On to `Cn1c(N)c(C(=O)COC(=O)c2cccc(S(=O)(=O)N3CCOCC3)c2)c(=O)n(C)c1=O`, for which the inhibition was -2.97%.
To `O=C(CC(O)(C(F)(F)F)C(F)(F)F)Nc1ccc(Cl)c(Cl)c1` belongs 31.6%; to `Cc1cc(C)cc(OCC(=O)Nc2ccc(N3CCOCC3)cc2N2CCOCC2)c1`, 7.88%.
To `CCCC(=O)NC(C)C(c1cccs1)N1CCN(c2ccccc2)CC1` (centres undefined) belongs 97.6% (active); to `COc1ccc(NC(=O)C2CCCN(S(=O)(=O)c3cccc4cccnc34)C2)cc1OC` (centres undefined), -28.5%; to `O=C(CCC(=O)c1ccccc1)NCc1cccc(C(F)(F)F)c1`, -5.12%.
To `O=C1CN(C(=O)COC(=O)/C=C/c2ccc(F)cc2)c2ccccc2N1` belongs -2.48%; to `Cc1cccc(NS(=O)(=O)c2ccc(C)c(C(=O)NCc3cccnc3)c2)c1`, -5.85%.
Consider `Cc1noc(C)c1COc1ccccc1C(=O)N(C)CC(=O)Nc1cccc(F)c1`, for which the inhibition is -3.03%.
To `O=C(CSc1nc2ccc(Nc3nc(N4CCOCC4)nc(N4CCOCC4)n3)cc2s1)NCc1ccco1` belongs 98.7% (active).
The result for `Cc1ccc(S(=O)(=O)Nc2nc(CN3CCOCC3)nc3sc(C)c(C)c23)cc1` reads -1.38%.
For `COc1cccc(NC(=O)Cn2c3ccccc3c3nc4n(c(=O)c32)CCS4)c1`, the inhibition was 85.8% (active).
The result for `O=C(CSC1=Nc2ccccc2C2=NC(CC(=O)NCc3ccco3)C(=O)N12)NCc1ccco1` (centres undefined) reads 6.97%; that for `CC(C)Oc1ccc(C(=O)NCC(=O)Nc2ccc3c(c2)CCC3)cc1`, 1.47%; that for `Cc1cccc(CS(=O)(=O)c2ncc(Cl)c(C(=O)Nc3ccc(F)cc3)n2)c1`, 98.4% (active).
To `COC(=O)[C@@]12CCCN1[C@H](c1ccc(-c3ccc(F)cc3)c(OC)c1)[C@H]1C(=O)N(C)C(=O)[C@H]12` belongs -0.553%; to `Cc1nccn1CC(=O)N/N=C/c1ccc(O)c(O)c1`, 99.4% (active); to `Cc1cccc(NC(=O)c2ccc(S(=O)(=O)N(C)CC3CCCO3)cc2)c1C` (centres undefined), -10.6%.
The result for `N#C/C(=C(/O)Cc1cccc2ccccc12)c1nc2ccccc2s1` reads 4.12%.
Regarding `Cc1ccc(N2C(=O)CC(Sc3ncn[nH]3)C2=O)cc1` (centres undefined), the inhibition is 45.4%.
On to `CCCCCCCNC(=O)C1(CC2CC(c3cccc(Br)c3)=NO2)CCN(C(=O)c2cc(OCC)c(OCC)c(OCC)c2)CC1` (centres undefined), for which the inhibition is -9.32%.
The result for `O=C(CNCCC1=CCCCC1)Nc1ccccc1N1CCCCCC1` reads 19.2%.
The result for `CCCC(CNC(=O)COC(=O)C1=NNC(=O)CC1)c1ccc(Cl)cc1Cl` (centres undefined) reads 0.0724%.
In the case of `Cc1ccc(Nc2ccccc2N)cc1`, the inhibition was 85.9% (active).
To `COc1ccc(-c2nc(CS(=O)(=O)CC(=O)NCc3cccc(Br)c3)c(C)o2)cc1` belongs 22.1%; to `Cc1nc2nc(SCC(=O)Nc3cccc(F)c3)[nH]c2cc1Br`, -13.2%; to `CC(=O)C(CC(=O)N1CCCC1)C(=O)Nc1ccc(Cl)cc1` (centres undefined), 23.9%.
Take `COC(=O)c1ccc(COc2ccc(/C=C/C(=O)c3ccc(OC)c(CSCC(=O)O)c3)cc2OC)cc1`: the inhibition was 99.4% (active).
The result for `COc1ccc(CNC(=O)COC(=O)CCS(=O)(=O)c2ccc(C)cc2)cc1OC` reads 2.97%; that for `COc1ccccc1NC(=O)COC(=O)CNC(=O)C1CCCCC1`, -0.565%.
As for `CC(C)COc1ccc(C(=O)NNC(=O)CCC(=O)c2cccs2)cc1`, the inhibition is -17.3%.
The result for `O=C(c1cc(-c2ccc(F)cc2)on1)N1CCN(c2ccc(F)cc2)CC1` reads 1.89%.
